From PubChem
Mot1-301 SUMO – SUMOylation pathway inhibition by Mot1-301 growth rescue | S. cerevisiae Mot1-301 growth rescue, ATP luminescence, 38.5C; percent above DMSO median, 100 means doubled | growth rescue, % at 18.8 µM | actives 1% (n = 320,000);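 active = every valid replicate shows activation above 250% relative to neutral control wells; inactive = the rest, any valid replicate at or below 250%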;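 note: OY570 slx delta 5 strain wells were the positive control but not used for scaling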
MEKK2 WT-MEK5 – raises or lowers MEK5 binding to wildtype human MEKK2 PB1 domain | binding response (% of control), % at 10 µM | bead flow cytometry, Alexa488-MEK5 binding to MEKK2 WT; actives lie on both sides | AID 1531 | Q9Y2U5 | actives 1.1% (n = 290,000); in the data active = binding response below about 67% or above about 130%
MEKK2mut PB1 HTS – signal of MEK5 binding to mutant human MEKK2 PB1 domain. bead flow cytometry, Alexa488-MEK5 binding to MEKK2 mutant. percent response, % at 10 µM. actives 0.35% (n = 290,000). AID 1530; in the data active = percent response above about 24%, passing the limit was not always enough
CHT allo act – allosterically activates the human high affinity choline transporter; Q9GZV3; CHT-expressing cells, membrane potential dye, choline EC20; stronger effect = higher value; LV-AA mutant CHT in HEK293 cells; B-score at 10 µM; actives 0.49% (n = 310,000); AID 488977;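 active = initial fluorescence not abnormally high and integrated response B-score, plate-corrected, over 3 SD above library mean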
MEKK3 PB1 HTS – raises or lowers MEK5 binding to the human MEKK3 PB1 domain; Q99759; bead-based flow cytometry, Alexa488-MEK5 binding to MEKK3; actives lie on both sides; 0 = blocked by unlabeled MEK5, 100 = vehicle; binding response (% of control), % at 10 µM; actives 1.4% (n = 290,000);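 active = binding response more than 3 SD above or below the average of its plate-row segment, actives on both sides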;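 note: Alexa488 bead fluorescence after subtracting the streptavidin-only scavenger bead signal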
Target sequence (Q99759 whole entry, looked up, the tested form may be a part): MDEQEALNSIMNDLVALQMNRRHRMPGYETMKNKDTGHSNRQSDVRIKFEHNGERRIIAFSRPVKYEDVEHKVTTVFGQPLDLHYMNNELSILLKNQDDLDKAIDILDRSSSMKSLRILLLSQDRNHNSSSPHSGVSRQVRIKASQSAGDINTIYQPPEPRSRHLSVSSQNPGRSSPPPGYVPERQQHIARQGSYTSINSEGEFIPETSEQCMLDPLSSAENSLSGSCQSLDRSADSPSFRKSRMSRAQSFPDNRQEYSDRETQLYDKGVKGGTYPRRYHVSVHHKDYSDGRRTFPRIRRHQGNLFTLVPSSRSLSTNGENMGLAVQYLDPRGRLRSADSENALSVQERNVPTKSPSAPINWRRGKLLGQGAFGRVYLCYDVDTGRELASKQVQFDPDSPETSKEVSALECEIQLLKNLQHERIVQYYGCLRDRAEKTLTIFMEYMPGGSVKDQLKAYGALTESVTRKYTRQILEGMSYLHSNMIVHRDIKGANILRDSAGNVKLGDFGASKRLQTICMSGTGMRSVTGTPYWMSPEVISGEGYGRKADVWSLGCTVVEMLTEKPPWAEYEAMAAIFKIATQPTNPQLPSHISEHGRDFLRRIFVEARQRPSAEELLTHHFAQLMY
CHT inh – inhibits the human high affinity choline transporter | Q9GZV3 | CHT-expressing cells, membrane potential dye, choline response; stronger effect = lower value | B-score at 10 µM | actives 0.86% (n = 310,000) | AID 488975;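 active = B-score over 3 SD under the library average, and starting fluorescence ratio not unusually high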;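 note: choline stimulus applied at its EC90 after an EC20 pre-addition; B-score computed on integrated fluorescence ratio after choline addition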
The depositor's hits bear a star; i = inactive; ? = inconclusive; · = not tested or not shown; + = active, no number; [ ] = another dose, or the depositor's remark. Only some compounds are listed: those with a hit (about 4.1% of all), similar ones and a draw of the others.

SMILES | Mot1-301 SUMO | MEKK2 WT-MEK5 | MEKK2mut PB1 HTS | CHT allo act | MEKK3 PB1 HTS | CHT inh
O=c1[nH]c(=S)[nH]c(O)c1N=Nc1ccc(-c2ccccc2)cc1[N+](=O)[O-] | · | -4.0* | 3 | · | 96 | ·
COc1ccc(S(N)(=O)=O)cc1-c1nnc2c3ccccc3c(C)nn12 | 304* | 99 | 2 | i | 98 | i
COc1ccc(C(=O)N2CCOC2CNC(=O)C(=O)NCCc2ccc(OC)c(OC)c2)cc1 (centres undefined) | -12 | 103 | 2 | i | 102 | i
CC1(C)OC(=O)C(=Cc2ccc(-c3ccc(S(N)(=O)=O)cc3)o2)C(=O)O1 | 16 | 2.0*[inhibitor] | -42 | i | 2.0*[inhibitor] | i
N#Cc1c(NC(=O)CCN2C(=O)c3ccccc3C2=O)oc(-c2ccccc2)c1-c1ccccc1 | 264 | 84 | -6 | i | 91 | -5.9*
CCNC(=O)CC1C(=O)N(c2ccccc2)C(=O)N1CCOC (centres undefined) | 2 | 109 | 5 | i | 106 | i
CCc1nc2ccccc2c(C(=O)Nc2cccc(C)c2)c1C | -8 | 98 | -9 | i | 99 | i
Cc1cc(Br)cc2cn[nH]c12 | · | 40* | -28 | i | 79 | i
CCOC(=O)c1c(-c2ccc(F)cc2)csc1NC(=O)c1c(-c2ccccc2)noc1C | 719* | 104 | 8 | i | 99 | i
COC(=O)[C@@H](NC(=O)O[C@@H]1C(=O)c2cc(Br)ccc2O[C@H]1c1cccc(OC)c1)C(C)C | -16 | 95 | -6 | i | 101 | i
c1ccc(CC2CCN(Cc3ccccn3)CC2)cc1 | 343* | 97 | -3 | i | 96 | i
CCCN(C(=O)c1ccco1)c1nnc(-c2cccc(C)c2)s1 | 14 | 86 | -8 | i | 94 | i
O=C(OCn1ncc(Br)c(Br)c1=O)c1ccc(F)cc1 | 317 | 104 | 8 | i | 100 | -6.5*
O=C(N/N=C/c1cccs1)c1cccc(NC(=O)c2ccc(Cl)cc2)c1 | 5 | 110 | 0 | i | 132* | i
Cc1cc(NC(=O)c2cc([N+](=O)[O-])cc([N+](=O)[O-])c2)n(-c2ccccc2)n1 | -16 | 30* | 8 | i | 103 | i
Brc1ccccc1-c1csnn1 | 11 | 107 | 9 | i | 111 | i
CN1/C(=C\C(=O)COC(=O)Cn2nnc(-c3ccccc3)n2)C(C)(C)c2ccccc21 | 268* | 96 | 1 | i | 96 | i
Cc1cccn2c(=O)c(/C=C(\C#N)C(=O)NC3CCS(=O)(=O)C3)c(Oc3ccc(F)cc3)nc12 (centres undefined) | -8 | 107 | 6 | i | 104 | i
CCC(CC)c1nnc(NC(=O)c2cc(C(=O)OC)cc([N+](=O)[O-])c2)s1 | 400* | 95 | -1 | i | 98 | i
O=C(NCCSc1c(-c2ccccc2)[nH]c2ccccc12)c1cc2ccccc2oc1=O | -13 | 95 | 3 | i | 109 | i
C#CCOCCOCCOCCNc1nc(N2CCN(C(=O)[C@H](Cc3ccc(O)cc3)n3cc([C@@H](N)C(C)CC)nn3)CC2)nc(N2CCN(C(=O)[C@H](CCCCN)n3cc([C@@H](N)CC(C)C)nn3)CC2)n1 (some centres undefined) | -6 | 137 | 19 | i | 101 | i
COc1cc(Br)cc(C=Nc2cccc(C(F)(F)F)c2)c1O | 326* | 107 | -1 | i | 104 | i
Cc1ccc(S(=O)(=O)Nc2ccc(F)cc2)cc1C(=O)N1CCOCC1 | -4 | · | · | · | · | ·
O=C(c1cccc(Br)c1)N1CCN(S(=O)(=O)N2CCOCC2)CC1 | 333* | 85 | -14 | i | 92 | i
CC(C)C(C(=O)NCC1CCCO1)N(C(=O)CNS(=O)(=O)c1ccccc1)C1CCCCC1 (centres undefined) | -4 | · | · | i | · | i
SMILES | Mot1-301 SUMO | MEKK2 WT-MEK5 | MEKK2mut PB1 HTS | CHT allo act | MEKK3 PB1 HTS | CHT inh
Cc1ccc(C(=O)Nc2cccc(S(=O)(=O)N3CCCC3)c2)o1 | 149 | · | · | · | · | ·
CN1CCN(c2oc(COc3ccc(-c4ccccc4)cc3)nc2C#N)CC1 | 563* | ? | -24 | i | ? | i
O=C(c1ccccc1Cl)N1CCSCC1 | -20 | 85 | -8 | i | 90 | i
O=S(CC1CC1(Cl)Cl)CC1CC1(Cl)Cl (centres undefined) | -12 | 102 | 0 | i | 102 | i
CC1CCCCC1NC(=O)CNC(=O)c1ccco1 (centres undefined) | 144 | · | · | i | · | i
CCN1CCN(S(=O)(=O)c2cc(OCC(=O)NC3CCCCC3)c(C)cc2Cl)CC1 | 11 | 3.0*[inhibitor] | -15 | i | 3.0*[inhibitor] | i
Cc1cc2c(cc1C)CSC(c1ccccc1O)SC2 | 273* | 92 | -3 | i | 103 | i
N#C/C(=C\c1ccc([N+](=O)[O-])o1)c1nc2ccccc2[nH]1 | 357* | 87 | -2 | i | 103 | i
Cc1ccc(N(CC(=O)Nc2ccccc2C(=O)NCc2ccco2)S(=O)(=O)c2ccccc2)cc1C | -14 | 119 | 29* | i | 99 | i
COc1ccc(C(=O)NC(Cn2ccnc2)C(C)(C)C)cc1OC1CCN(C(C)C)CC1 (centres undefined) | 1 | 107 | 9 | i | 99 | -8.7*
CCn1c(C)c(C)c2cc(C(=O)NCCCN3CCCCCC3)ccc21 | -12 | 136* | 17 | i | 100 | i
COc1ccc2nc(/C(C#N)=C\c3ccc(C(=O)O)cc3)[nH]c2c1 | -9 | 7.0* | 44 | i | 81 | i
CC(=O)n1cc(-c2ccncc2)c2ccccc21 | -2 | 104 | 8 | 6.5* | 102 | i
Cc1cc(Oc2ccccc2)nc(NCc2ccccc2)n1 | -1 | 95 | -1 | i | 98 | i
Oc1c(Br)cc(Br)cc1CNc1ccccn1 | 288* | 98 | -4 | i | 94 | i
N#Cc1ccsc1NC(=O)CN1CCN(Cc2ccccc2)CC1 | -6 | 105 | -2 | i | 106 | i
O=[N+]([O-])c1ccccc1/C=N\N1CCN(Cc2ccccc2Cl)CC1 | 40 | 109 | 4 | i | 105 | i
C=CCn1c(=O)c(C#N)cc2c(=O)n3ccccc3nc21 | -3 | 104 | 3 | 7.2* | 104 | i
COc1ccc(C(=O)NC(=S)Nc2ccc(N3CCOCC3)cc2)cc1Cl | 3 | 102 | -1 | i | 101 | i
